{
  "source": "paper PMC7862700",
  "about": "“An all-to-all approach to the identification of sequence-specific readers for epigenetic DNA modifications on cytosine”",
  "test_in_all_cases": "DAPPL (digital affinity profiling via proximity ligation, sequencing); 10 mM Tris-HCl pH 7.5, 50 mM NaCl, 1 mM DTT, 4% glycerol, room temperature, 30 min; GST-TFs on glutathione beads, 16-mer random dsDNA library, 0.1% formaldehyde crosslink after washing; high values mean tight binding",
  "settings_in_all_cases": "protein: recombinant; tags: N-terminal GST; dsDNA, one strand shown",
  "key": {"[1]": {"target": "T1, FLI1 (Homo sapiens, UniProt Q01543 1-452)", "T1 sequence": "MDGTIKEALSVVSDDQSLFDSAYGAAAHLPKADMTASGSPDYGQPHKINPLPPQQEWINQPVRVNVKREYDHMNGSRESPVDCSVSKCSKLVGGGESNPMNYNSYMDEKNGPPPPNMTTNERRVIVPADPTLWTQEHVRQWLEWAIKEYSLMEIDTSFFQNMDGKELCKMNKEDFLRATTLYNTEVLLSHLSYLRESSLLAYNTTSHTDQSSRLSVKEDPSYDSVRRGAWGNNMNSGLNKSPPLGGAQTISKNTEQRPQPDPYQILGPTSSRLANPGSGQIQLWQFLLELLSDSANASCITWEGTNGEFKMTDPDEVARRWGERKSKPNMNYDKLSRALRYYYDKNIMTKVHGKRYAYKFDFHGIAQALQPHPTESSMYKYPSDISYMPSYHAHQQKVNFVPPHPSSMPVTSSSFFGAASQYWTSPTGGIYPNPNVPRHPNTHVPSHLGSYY", "in_short": "(§1)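 Human transcription factors carrying a GST fusion were produced in yeast, bound to glutathione beads, tagged with DNA barcodes and pooled together with a tag-only sample. Each pool was held with 200 nmole of a random double-stranded 16-mer DNA library in Tris/NaCl/DTT/glycerol buffer for 30 min at room temperature, then washed, crosslinked in 0.1% formaldehyde, proximity-ligated with BsaI/T4 ligase (1 h, 37 °C), PCR-amplified and sequenced on an Illumina NextSeq500. Binding signal is the read frequency of each hexamer for a given factor divided by its frequency in the tag-only sample.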"}, "[2]": {"target": "ELF1 (Homo sapiens, UniProt P32519 1-619)", "sequence (P32519 whole entry)": "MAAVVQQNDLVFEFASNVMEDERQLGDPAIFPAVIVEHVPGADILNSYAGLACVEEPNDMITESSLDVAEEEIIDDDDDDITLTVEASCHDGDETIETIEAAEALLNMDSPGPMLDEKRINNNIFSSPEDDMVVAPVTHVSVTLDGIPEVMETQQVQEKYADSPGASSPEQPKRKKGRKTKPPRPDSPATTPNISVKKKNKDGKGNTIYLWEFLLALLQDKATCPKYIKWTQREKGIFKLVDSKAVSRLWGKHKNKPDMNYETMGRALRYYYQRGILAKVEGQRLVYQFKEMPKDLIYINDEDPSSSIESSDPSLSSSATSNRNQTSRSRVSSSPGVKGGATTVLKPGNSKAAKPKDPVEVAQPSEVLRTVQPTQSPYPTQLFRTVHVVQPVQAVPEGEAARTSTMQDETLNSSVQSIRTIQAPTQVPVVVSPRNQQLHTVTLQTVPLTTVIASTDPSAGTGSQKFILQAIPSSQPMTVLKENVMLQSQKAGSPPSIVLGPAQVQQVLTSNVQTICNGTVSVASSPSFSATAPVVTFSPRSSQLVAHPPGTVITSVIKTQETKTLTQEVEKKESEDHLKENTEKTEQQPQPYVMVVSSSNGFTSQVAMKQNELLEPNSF", "in_short": "as §1"}, "[3]": {"target": "SPIB (Homo sapiens, UniProt Q01892 1-262)", "sequence (Q01892 whole entry)": "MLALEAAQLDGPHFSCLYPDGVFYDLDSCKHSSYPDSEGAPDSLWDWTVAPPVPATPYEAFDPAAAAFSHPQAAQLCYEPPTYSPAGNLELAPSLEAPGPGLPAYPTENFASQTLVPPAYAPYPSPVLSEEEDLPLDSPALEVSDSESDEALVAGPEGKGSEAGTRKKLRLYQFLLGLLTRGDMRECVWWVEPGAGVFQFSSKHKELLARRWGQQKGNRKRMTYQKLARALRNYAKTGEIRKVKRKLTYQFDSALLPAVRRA", "in_short": "as §1"}, "[4]": {"target": "T2, SPIC (Homo sapiens, UniProt Q8N5J4 1-248)", "T2 sequence": "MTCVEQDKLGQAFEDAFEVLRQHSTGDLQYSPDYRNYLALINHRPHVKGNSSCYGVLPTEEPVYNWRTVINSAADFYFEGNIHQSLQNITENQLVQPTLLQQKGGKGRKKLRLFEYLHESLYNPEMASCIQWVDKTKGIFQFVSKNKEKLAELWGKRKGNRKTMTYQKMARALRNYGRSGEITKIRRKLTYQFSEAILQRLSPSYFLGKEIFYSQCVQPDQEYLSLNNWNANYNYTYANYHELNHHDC", "in_short": "as §1"}, "[5]": {"target": "ELF4 (Homo sapiens, UniProt Q99607 1-663)", "sequence (Q99607 whole entry)": "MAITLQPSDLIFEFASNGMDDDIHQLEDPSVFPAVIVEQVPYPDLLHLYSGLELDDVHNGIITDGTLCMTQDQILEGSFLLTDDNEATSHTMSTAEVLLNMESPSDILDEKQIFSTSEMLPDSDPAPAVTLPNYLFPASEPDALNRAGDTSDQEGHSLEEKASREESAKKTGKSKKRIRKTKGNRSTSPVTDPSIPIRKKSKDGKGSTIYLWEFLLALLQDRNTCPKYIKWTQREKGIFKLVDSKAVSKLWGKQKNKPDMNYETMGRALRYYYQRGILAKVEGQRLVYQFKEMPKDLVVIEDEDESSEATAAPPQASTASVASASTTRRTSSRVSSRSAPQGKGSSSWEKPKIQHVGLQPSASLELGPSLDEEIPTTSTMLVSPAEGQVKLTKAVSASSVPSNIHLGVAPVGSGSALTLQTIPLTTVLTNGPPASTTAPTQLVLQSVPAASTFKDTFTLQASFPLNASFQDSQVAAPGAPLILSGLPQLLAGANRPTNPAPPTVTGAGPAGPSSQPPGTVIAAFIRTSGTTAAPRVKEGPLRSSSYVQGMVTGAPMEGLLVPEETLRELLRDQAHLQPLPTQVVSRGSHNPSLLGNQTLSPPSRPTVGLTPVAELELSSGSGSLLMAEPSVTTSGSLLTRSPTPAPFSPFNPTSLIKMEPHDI", "in_short": "as §1"}, "[6]": {"target": "T3, ELF3 (Homo sapiens, UniProt P78545 1-371)", "T3 sequence": "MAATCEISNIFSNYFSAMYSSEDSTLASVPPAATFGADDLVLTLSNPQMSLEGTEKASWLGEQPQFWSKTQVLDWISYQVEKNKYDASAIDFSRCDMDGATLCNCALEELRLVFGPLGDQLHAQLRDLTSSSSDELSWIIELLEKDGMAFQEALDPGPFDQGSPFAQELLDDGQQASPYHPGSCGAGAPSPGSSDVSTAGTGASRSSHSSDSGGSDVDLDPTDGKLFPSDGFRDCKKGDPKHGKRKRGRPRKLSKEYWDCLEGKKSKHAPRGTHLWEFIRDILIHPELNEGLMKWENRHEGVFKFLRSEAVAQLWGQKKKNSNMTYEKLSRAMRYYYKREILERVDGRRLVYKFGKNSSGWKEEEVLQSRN", "in_short": "as §1"}, "[7]": {"target": "T4, ERF (Homo sapiens, UniProt P50548 1-548)", "T4 sequence": "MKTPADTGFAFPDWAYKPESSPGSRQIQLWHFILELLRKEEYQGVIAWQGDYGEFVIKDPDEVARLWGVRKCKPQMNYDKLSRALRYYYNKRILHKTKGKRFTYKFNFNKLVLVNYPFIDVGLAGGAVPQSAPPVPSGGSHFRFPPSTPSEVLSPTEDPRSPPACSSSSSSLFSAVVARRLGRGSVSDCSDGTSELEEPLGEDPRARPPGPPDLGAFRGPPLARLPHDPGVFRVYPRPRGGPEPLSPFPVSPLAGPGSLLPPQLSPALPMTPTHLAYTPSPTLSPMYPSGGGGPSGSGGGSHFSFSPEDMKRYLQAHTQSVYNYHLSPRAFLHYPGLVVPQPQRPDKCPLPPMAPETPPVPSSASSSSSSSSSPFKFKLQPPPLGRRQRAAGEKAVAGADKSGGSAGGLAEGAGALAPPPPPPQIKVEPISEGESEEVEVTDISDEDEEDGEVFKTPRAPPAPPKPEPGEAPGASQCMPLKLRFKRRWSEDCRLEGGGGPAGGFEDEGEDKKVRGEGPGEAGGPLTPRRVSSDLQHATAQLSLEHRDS", "in_short": "as §1"}, "[8]": {"target": "T5, ETV7 (Homo sapiens, UniProt Q9Y603 1-341)", "T5 sequence": "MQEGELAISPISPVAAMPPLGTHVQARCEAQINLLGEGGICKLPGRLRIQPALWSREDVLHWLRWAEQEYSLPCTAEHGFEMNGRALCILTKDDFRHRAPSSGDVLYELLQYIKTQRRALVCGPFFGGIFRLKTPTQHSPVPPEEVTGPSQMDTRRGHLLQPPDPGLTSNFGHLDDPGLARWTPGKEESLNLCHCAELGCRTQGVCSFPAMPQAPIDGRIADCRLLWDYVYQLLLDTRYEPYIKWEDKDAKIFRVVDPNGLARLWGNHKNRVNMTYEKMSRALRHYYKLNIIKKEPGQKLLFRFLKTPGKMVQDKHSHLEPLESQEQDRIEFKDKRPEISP", "in_short": "as §1"}, "[9]": {"target": "ETV6 (Homo sapiens, UniProt P41212 1-452)", "sequence (P41212 whole entry)": "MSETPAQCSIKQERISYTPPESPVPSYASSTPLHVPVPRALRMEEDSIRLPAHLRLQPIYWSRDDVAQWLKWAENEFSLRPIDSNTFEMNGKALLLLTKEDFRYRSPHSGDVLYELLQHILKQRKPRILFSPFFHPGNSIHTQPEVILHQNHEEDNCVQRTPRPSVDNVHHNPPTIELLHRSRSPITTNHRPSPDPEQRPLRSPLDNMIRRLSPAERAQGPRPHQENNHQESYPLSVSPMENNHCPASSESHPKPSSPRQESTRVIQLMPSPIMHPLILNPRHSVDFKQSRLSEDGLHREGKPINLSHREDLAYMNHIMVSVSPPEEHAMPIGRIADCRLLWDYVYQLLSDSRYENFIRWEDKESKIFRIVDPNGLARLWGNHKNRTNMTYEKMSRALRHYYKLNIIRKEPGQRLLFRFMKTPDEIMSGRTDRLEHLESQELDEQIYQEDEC", "in_short": "as §1"}},
  "data": [
    {"sequence": "AATGTG", "values": [
      {"measurement": "binding signal", "setting": "[1]", "value": "1.04 fold enrichment (6-mer frequency, TF over GST control)"},
      {"measurement": "binding signal", "setting": "[2]", "value": "1 fold enrichment (6-mer frequency, TF over GST control)"},
      {"measurement": "binding signal", "setting": "[3]", "value": "1 fold enrichment (6-mer frequency, TF over GST control)"},
      {"measurement": "binding signal", "setting": "[4]", "value": "1.02 fold enrichment (6-mer frequency, TF over GST control)"},
      {"measurement": "binding signal", "setting": "[5]", "value": "1.03 fold enrichment (6-mer frequency, TF over GST control)"},
      {"measurement": "binding signal", "setting": "[6]", "value": "1.07 fold enrichment (6-mer frequency, TF over GST control)"},
      {"measurement": "binding signal", "setting": "[7]", "value": "1.01 fold enrichment (6-mer frequency, TF over GST control)"},
      {"measurement": "binding signal", "setting": "[8]", "value": "1.02 fold enrichment (6-mer frequency, TF over GST control)"},
      {"measurement": "binding signal", "setting": "[9]", "value": "1.01 fold enrichment (6-mer frequency, TF over GST control)"}
    ]}
  ]
}
